# Test results reported in PubChem BioAssay.
# The source made the active and inactive calls.
# Legend:
# [1] = small molecules captured by biotinylated probe aFSTL3 – biochemical, small-molecule microarray, fluorescence 635/667, stem cell growth factor project, primary screen (AID 1064); settings: higher = more signal;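 further: measures binding of the biotinylated anti-FSTL3 antibody to printed compounds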
# [2] = binders from COS7 lysate, DM2A8 probe, primary screen, torsin A project, cell lysate, small-molecule microarray, fluorescence 635/667 (AID 1065); settings: higher = more signal, COS7 lysate expressing mutant human TOR1A
# [3] = small molecules captured by biotinylated probe aFGF2 – biochemical, small-molecule microarray, fluorescence 635/667, stem cell growth factor project, primary screen (AID 1067); settings: higher = more signal;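 further: measures binding of biotinylated aFGF2 protein to printed compounds on slides; z-score merges feature fluorescence and signal-to-noise across triplicate slides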
# [4] = small molecules captured by biotinylated probe aFGF10 – biochemical, small-molecule microarray, fluorescence 635/667, stem cell growth factor project, primary screen (AID 1071); settings: higher = more signal;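 further: score merges 667 nm spot intensity and signal to noise from triplicate slides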
# [5] = biological target: Neurogenic locus notch homolog protein 2 (Homo sapiens) (UniProt Q04721); assay: small molecules binding Notch2 protein – biochemical, small-molecule microarray, 635 nm fluorescence, stem cell growth factors, primary screen (AID 1073); settings: higher = more signal
# Chain of Neurogenic locus notch homolog protein 2 (Homo sapiens) (Q04721 whole entry, looked up, canonical isoform): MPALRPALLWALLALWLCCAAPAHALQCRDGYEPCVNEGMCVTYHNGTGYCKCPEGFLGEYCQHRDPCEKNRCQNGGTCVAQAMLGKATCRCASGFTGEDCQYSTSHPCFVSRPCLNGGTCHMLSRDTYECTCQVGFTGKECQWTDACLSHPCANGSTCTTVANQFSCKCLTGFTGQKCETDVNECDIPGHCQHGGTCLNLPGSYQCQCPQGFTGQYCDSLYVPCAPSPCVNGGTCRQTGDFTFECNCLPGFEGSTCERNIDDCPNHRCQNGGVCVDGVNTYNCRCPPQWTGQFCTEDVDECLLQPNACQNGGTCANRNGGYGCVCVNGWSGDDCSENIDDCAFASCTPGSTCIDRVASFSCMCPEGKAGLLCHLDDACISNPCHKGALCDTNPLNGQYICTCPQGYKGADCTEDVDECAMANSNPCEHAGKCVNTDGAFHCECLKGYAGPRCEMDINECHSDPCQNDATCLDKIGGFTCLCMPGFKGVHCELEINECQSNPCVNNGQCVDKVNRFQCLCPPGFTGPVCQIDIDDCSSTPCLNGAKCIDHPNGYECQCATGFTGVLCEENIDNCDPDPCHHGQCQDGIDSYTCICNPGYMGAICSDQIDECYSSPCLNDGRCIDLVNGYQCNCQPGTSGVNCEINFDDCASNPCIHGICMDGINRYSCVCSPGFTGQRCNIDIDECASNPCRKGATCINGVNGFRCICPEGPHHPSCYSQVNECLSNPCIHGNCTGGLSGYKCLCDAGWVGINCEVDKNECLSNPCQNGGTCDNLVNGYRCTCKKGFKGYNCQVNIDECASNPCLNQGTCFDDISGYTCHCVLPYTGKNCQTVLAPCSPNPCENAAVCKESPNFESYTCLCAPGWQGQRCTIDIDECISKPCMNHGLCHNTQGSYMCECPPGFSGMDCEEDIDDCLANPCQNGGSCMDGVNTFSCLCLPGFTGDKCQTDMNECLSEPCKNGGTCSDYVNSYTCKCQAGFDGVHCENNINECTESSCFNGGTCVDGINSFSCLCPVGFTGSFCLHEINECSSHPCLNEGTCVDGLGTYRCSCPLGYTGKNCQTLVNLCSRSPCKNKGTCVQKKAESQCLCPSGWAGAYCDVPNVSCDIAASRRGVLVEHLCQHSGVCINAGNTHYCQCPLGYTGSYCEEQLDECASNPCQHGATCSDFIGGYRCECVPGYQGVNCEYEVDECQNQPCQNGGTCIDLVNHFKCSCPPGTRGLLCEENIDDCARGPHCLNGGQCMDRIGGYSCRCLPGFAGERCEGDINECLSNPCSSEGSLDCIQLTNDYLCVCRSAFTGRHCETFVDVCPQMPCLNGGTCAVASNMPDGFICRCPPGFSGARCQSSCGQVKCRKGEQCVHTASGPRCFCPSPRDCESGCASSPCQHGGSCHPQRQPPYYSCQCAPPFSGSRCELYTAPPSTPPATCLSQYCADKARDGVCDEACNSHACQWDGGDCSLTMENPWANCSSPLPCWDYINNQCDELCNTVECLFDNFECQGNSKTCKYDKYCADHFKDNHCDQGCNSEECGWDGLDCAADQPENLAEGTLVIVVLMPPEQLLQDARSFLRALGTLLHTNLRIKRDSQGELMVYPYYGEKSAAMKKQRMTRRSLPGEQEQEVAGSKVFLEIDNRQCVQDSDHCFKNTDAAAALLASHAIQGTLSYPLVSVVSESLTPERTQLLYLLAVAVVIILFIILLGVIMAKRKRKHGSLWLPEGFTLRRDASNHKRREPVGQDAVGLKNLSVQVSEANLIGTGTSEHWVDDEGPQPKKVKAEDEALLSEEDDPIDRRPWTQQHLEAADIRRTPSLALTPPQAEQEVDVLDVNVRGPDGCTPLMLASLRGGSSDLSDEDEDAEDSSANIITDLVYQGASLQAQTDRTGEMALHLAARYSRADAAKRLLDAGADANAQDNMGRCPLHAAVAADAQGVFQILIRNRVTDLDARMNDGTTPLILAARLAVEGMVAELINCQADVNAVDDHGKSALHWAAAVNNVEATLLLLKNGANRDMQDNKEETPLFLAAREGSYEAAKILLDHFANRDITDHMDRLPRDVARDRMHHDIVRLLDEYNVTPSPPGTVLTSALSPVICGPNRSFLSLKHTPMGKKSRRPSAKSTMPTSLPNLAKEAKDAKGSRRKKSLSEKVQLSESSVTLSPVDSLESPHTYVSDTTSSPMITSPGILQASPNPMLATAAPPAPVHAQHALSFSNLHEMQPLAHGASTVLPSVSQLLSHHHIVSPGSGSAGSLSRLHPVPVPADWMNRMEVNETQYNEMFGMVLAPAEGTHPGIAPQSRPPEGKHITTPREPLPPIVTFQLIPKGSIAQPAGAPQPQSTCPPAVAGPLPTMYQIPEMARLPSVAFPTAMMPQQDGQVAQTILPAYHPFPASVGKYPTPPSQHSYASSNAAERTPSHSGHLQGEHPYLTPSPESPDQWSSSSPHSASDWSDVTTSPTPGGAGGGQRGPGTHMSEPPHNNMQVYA
# [6] = biological target: Pro-neuregulin-1, membrane-bound isoform (Homo sapiens) (UniProt Q02297); assay: small molecules binding neuregulin-1 protein – biochemical, small-molecule microarray, fluorescence 635/667, psychiatric disease protein project, primary screen (AID 1075); settings: NRG1 binding, 635 nm fluorescence, higher = more signal;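 further: score combines 667 nm spot fluorescence with signal to noise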
# Chain of Pro-neuregulin-1, membrane-bound isoform (Homo sapiens) (Q02297 whole entry, looked up, the tested form may be a part, canonical isoform): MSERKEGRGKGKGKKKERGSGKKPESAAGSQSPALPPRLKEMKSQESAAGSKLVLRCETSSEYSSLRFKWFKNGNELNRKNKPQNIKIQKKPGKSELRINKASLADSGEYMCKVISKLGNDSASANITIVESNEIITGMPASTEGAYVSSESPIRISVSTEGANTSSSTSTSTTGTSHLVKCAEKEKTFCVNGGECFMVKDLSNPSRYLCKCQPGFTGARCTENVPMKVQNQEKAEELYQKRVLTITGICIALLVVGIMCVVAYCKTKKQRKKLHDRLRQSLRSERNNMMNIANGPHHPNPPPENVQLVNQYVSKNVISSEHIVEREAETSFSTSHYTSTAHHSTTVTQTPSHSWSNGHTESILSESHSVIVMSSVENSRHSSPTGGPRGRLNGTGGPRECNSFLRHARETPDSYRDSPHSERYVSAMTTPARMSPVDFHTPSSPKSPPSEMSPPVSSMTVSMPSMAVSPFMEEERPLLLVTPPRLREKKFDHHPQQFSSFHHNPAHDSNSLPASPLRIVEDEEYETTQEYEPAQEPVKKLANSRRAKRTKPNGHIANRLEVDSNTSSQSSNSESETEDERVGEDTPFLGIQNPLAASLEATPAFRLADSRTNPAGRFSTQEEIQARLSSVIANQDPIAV
# [7] = tested on: Neuregulin-1 EGF-like domain; assay: small molecules binding NRG1 EGF domain – biochemical, small-molecule microarray, 635 nm fluorescence, primary screen (AID 1081); settings: higher = more signal;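 further: binding of the protein to compounds printed on small-molecule microarray slides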
# [8] = FRG1 expression reporter modulators in myotubes – cell-based, C2C12 myotubes, firefly/Renilla luciferase, luminescence, FRG1 inhibition for FSHD, primary screen (AID 1084); settings: FRG1 promoter luciferase, higher = more signal, called active from +8 up or from −8 down
# [9] = small molecules captured by biotinylated probe aFST – biochemical, small-molecule microarray, fluorescence 635/667, stem cell growth factor project, primary screen (AID 1086); settings: higher = more signal;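 further: score merges 667 nm fluorescence with signal-to-noise of each printed compound spot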
# [10] = binders of probe aHhip on microarray, primary screen, stem cell growth factor project, biochemical, small-molecule microarray, fluorescence 635/667 (AID 1087); settings: higher = more signal;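 further: score merges spot fluorescence at 667nm with spot signal to noise ratio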
Compound,composite z-score [1],composite z-score [2],composite z-score [3],composite z-score [4],composite z-score [5],composite z-score [6],composite z-score [7],z-score [8],composite z-score [9],composite z-score [10]
CCCCCCCCCCC(O)C1C=CC2C(=O)N(c3ccccc3)C(=O)C2N1Nc1ccc(C#N)cc1 (stereo not given),0.356,0.179,-0.0262,0.696,1.18,1.73,0.98,1.05 (inactive),0.647,0.0626
NCCCCCCNC(=O)[C@@H]1C[C@@H]2C(=O)N[C@@H](CCCCN)C(=O)N2[C@@H]1c1ccc(O)cc1,0.208,0.301,-0.0313,0.469,0.147,2.01,1.25,0.598 (inactive),0.077,-0.149
C=CCN1Cc2ccccc2[C@@H]2OC(c3ccc(OCCCO)cc3)=N[C@]2(CC=C)C1=O,1.41,0.629,0.32,0.0911,0.848,0.955,1.06,-0.479 (inactive),2.47,-0.159
CCC1=C2CN(Cc3ccccc3)[C@@H](C(=O)Cc3ccccc3)C2C=CCC1 (stereo not given in full),-0.317,-0.756,-0.0909,0.083,-0.227,0.271,0.441,-1.02 (inactive),0.0633,-0.0994
C=CC[C@@H](OC(=O)Nc1ccc(SC)cc1)c1ccc(O)c(F)c1,0.401,0.601,-0.0729,0.165,-0.131,1.7,1.21,6.7 (inactive),-0.277,-0.0645
COCCCNC(=O)[C@@H]1c2ccccc2C(=O)N(C(C)C)[C@H]1c1ccc(CO)cc1,0.312,0.355,-0.051,-0.373,0.0446,0.576,0.763,-0.215 (inactive),0.0241,-0.249
C=C[C@H]1C(C(=O)OCC)=CC[C@@H](c2ccccc2)N1S(=O)(=O)c1ccc(C)cc1,0.131,0.431,0.16,0.693,1.25,1.04,0.779,-3.11 (inactive),0.992,-0.266
O=C1OCCC/C=C\[C@H]2OC34C=CCN(c5ccc6ccccc6c5)C(=O)[C@H]3N(CCO)C(=O)[C@@H]4C12 (stereo not given in full),0.24,-0.514,-0.159,-0.818,-1.23,1.6,1.04,0.751 (inactive),-0.667,-0.423
Cn1cccc1C(O)C1C=CC2C(=O)N(c3ccccc3)C(=O)C2N1Nc1ccccc1 (stereo not given),-0.236,0.401,0.137,0.925,1.71,1.91,1.17,0.687 (inactive),0.706,-0.136
CCCCCCCCCC(O)C1C=CC2C(=O)N(c3ccccc3)C(=O)C2N1Nc1cc(OC)c(OC)c(OC)c1 (stereo not given),-0.0386,-0.666,0.0166,0.23,0.45,0.856,0.487,0.393 (inactive),0.199,-0.13
CCCC=C(CCC)[C@@H](NP(=O)(c1ccccc1)c1ccccc1)c1ccc(-c2ccccc2)cc1,0.0517,0.887,0.112,0.704,1.57,1.19,1.14,-2.1 (inactive),1.14,0.172
[N-]=[N+]=NCc1ccccc1C[C@@]1(C(N)=O)N=C(c2ccc(OCCCO)cc2)O[C@@H]1c1ccccc1,0.218,-0.173,-0.0592,-0.257,0.608,2.15,1.16,-1.67 (inactive),0.249,0.107
CC(C)C(O)C1C=CC2C(=O)N(c3ccccc3)C(=O)C2N1Nc1ccccc1 (stereo not given),-0.393,0.466,0.0293,0.79,1.49,1.24,1.39,0.33 (inactive),1.53,0.158
COc1ccccc1CN1C(=O)c2ccccc2[C@](Cc2ccccc2I)(C(=O)O)[C@@H]1c1ccc(CO)cc1,-0.689,0.387,0.0043,1.01,1.51,1.36,1.27,-1.49 (inactive),-0.262,0.305
CC(C)c1ccc(NN2C(C(O)c3ccc(F)cc3)C=CC3C(=O)N(c4ccccc4)C(=O)C32)cc1 (stereo not given),-0.26,0.25,0.187,1,1.55,1.28,1.04,-0.38 (inactive),1.25,-0.118
CC1CC/C=C\[C@H]2OC34C=CCN(C(C)C)C(=O)[C@H]3N(CCO)C(=O)[C@@H]4C2C(=O)O1 (stereo not given in full),0.689,0.987,-0.159,-0.228,-1.19,1.08,1.23,0.0746 (inactive),-0.662,-0.134
O=C(O)[C@@H]1[C@@H]2C(=O)N(c3ccccc3)C(=O)[C@@H]2C[C@@H]1Sc1ccccc1,0.305,-0.534,-0.0833,0.105,-0.0593,-0.141,0.695,1.06 (inactive),-0.377,0.0505
CC(C)[Si]1(C(C)C)OCc2cc(C3CC3)nc(-c3ccc(Oc4ccccc4)cc3)c21,-0.0872,-0.502,-0.207,-0.18,-0.393,-0.65,-0.791,-0.343 (inactive),-0.15,-0.469
CC[C@@H]1C=C(C(=O)O)[C@H](c2ccccc2)N1S(=O)(=O)c1ccc(C)cc1,0.262,0.577,0.0663,0.829,1.53,1.19,1.38,-1.24 (inactive),0.635,-0.0296
C=CCN1C(=O)[C@]2(CCS(=O)(=O)c3ccccc3)N=C(c3ccc(OCCCO)cc3)O[C@@H]2c2ccccc21,-0.104,0.264,0.0109,0.162,0.84,0.445,1.28,-1.9 (inactive),0.454,-0.121
CCCCC=C[C@@H](NC(=O)OCc1ccccc1Cl)c1ccccc1,0.983,0.199,0.583,0.711,1.59,1.51,1.19,1.31 (inactive),2.81,0.996
O=C1OCCC=C[C@H]2OC34C=CCN(c5ccc6ccccc6c5)C(=O)[C@H]3N(CCCO)C(=O)[C@@H]4C12 (stereo not given in full),0.796,-2.38,-0.258,-0.736,-2.08,-0.962,-0.948,-0.0625 (inactive),-0.723,-0.134
C=C(COC)C(=O)CC[C@@H](OC(C)=O)c1cccc(OCCO)c1,-0.0369,-0.489,-0.085,0.243,-0.0381,-0.372,0.691,-0.721 (inactive),-0.204,-0.249
CC(=O)NCCCC[C@@H]1NC(=O)[C@@H]2C[C@H](C(=O)NCCCCCN)[C@H](c3cccc(OCCO)c3)N2C1=O,-0.0173,1.92,0.0322,0.742,0.542,1.7,1.01,0.301 (inactive),0.268,-0.245
COc1ccc(C(=O)Nc2ccc(CN3C(=O)[C@]4(O[C@H](CC(=O)N5Cc6ccccc6C[C@H]5CO)[C@@H]([Si](C)(C)c5ccc(OC)cc5)[C@@H]4C)c4ccccc43)cc2)cc1,-0.402,0.716,-0.0785,0.357,0.397,1.48,0.95,-1.89 (inactive),0.0491,-0.0618
